This note sets out measurements from PubChem BioAssay.

Calls of active or inactive are those of the source.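 Rule for the calls, unless noted: active = inhibition above the screen-wide mean plus 3 SD, about 51%; inactive = the rest.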

Test [1] can be described thus: reduced mouse 2C T cell binding to pMHC/ICAM-1 vesicles – MLPCN validation set, flow cytometry, LFA-1/ICAM-1 modulator project, pilot screen (AID 2523;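 active = response below a set limit, under 55% cells CD8-positive and vesicle-bound, and CD8 cells' 90th-percentile brightness under 279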;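 for vesicle binding response: mean PE anti-B7-1 fluorescence of CD8+ cells relative to row control; 100% = QL9-loaded vesicles with DMSO vehicle in the same plate row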). The following applies: 2C mouse CD8+ T cells, at 7 µM, stronger effect = lower value; double positive events: measured here: CD8+/vesicle+ event percentage. On the technique in general: A flow cytometer gives signals particle by particle.

Test [2] has as its target Integrin beta-1 (Homo sapiens) + Integrin alpha-4 (Homo sapiens) (UniProt P13612+P05556). In words: alpha4beta1 integrin LIBS antibody binding reduction – U937 cells, HUTS-21 mAb, flow cytometry, validation set, VLA-4 allosteric modulator project, pilot screen (AID 2674;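 active = inhibition above 50%, about 3 SD of the validation set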;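 note: antibody binding induced by the VLA-4 ligand LDV present at three times its Kd; 0% = LDV ligand with antibody and no compound and 100% = antibody without LDV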). To be noted: HUTS-21 LIBS mAb binding, at 6.7 µM, stronger effect = higher value, binding induced by LDV ligand.

Test [3] in a line: calorie-restriction mimetic ROS inhibitors, yeast – validation compound set, pilot screen (AID 2706;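 active = superoxide response below 65% of plate, a cut near 3 SD across the whole screen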;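 note: yeast exposed to compound for one week at 30 degrees C before staining; 100% = mean of all compound wells on the same plate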). The following applies: S. cerevisiae aging, superoxide DHE fluorescence; at 10 µM, stronger effect = lower value.
Test [4] deals with Beta-adrenergic receptor kinase 1 (Homo sapiens) (UniProt P25098). In words: GRK2 binders displacing RNA aptamer, biochemical, validation, human GRK2, bead flow cytometry (AID 488806;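 active = aptamer binding inhibition above 30%, about 3 SD of noise from non-fluorescent compounds; inactive = inhibition at or below 30%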). The following applies: bead-bound GRK2, FAM-aptamer displacement, at 10 µM, stronger effect = higher value.
Chain of Beta-adrenergic receptor kinase 1 (Homo sapiens) (P25098 whole entry, looked up): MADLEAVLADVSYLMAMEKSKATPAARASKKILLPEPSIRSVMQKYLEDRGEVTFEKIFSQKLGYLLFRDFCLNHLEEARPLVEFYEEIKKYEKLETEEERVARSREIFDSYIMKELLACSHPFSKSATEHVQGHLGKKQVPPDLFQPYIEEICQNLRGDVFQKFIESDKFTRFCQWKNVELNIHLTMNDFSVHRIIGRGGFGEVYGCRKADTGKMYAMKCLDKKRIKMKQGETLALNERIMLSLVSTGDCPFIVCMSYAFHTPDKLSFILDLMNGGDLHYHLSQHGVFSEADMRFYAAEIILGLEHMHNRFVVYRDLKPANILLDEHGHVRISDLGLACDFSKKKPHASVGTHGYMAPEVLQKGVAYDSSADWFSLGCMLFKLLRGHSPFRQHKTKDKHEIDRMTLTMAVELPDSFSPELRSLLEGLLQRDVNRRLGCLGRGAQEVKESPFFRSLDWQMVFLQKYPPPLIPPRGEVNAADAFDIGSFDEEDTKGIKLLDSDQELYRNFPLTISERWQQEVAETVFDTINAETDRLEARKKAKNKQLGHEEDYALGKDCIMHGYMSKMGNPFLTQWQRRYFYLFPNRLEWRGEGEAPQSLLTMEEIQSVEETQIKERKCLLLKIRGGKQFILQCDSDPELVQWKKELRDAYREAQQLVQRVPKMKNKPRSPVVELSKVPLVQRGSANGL
Test [5] concerns the target Beta-2 adrenergic receptor (Homo sapiens) (UniProt P07550). Briefly: agonist-induced loss of surface beta2AR – cell-based, FAP fluorogen, flow cytometry, validation set, pilot screen (AID 504459;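 active = percent response above 42, roughly 3 SD of non-fluorescent test compounds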;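 note: agonist-driven loss of surface beta2AR via internalization measured by FAP dye flow cytometry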). To be noted: Am2.2-beta2AR cells, at 10 µM, stronger effect = higher value.
In test [6] the target is AP-2 complex subunit beta (Homo sapiens) (UniProt P63010). Briefly: beta-arrestin/AP2 interaction blockers – biochemical, validation set, GST-AP2 beads, flow cytometry, pilot screen (AID 504541;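 active = inhibition above 54%, about 3 SD of non-fluorescent compounds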;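 note: AP2 carries R879A mutation and is captured from E. coli lysate; bead-bound FITC arrestin peptide fluorescence measuring arrestin peptide binding to AP2; 0% = DMSO wells and 100% = excess unlabeled arrestin peptide control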). The following applies: FITC arrestin peptide, at 10 µM, stronger effect = higher value, AP2 beta2 appendage fragment, R879A mutant.
Chain of AP-2 complex subunit beta (Homo sapiens) (P63010 whole entry, looked up, the tested form may be a part, one chain of several): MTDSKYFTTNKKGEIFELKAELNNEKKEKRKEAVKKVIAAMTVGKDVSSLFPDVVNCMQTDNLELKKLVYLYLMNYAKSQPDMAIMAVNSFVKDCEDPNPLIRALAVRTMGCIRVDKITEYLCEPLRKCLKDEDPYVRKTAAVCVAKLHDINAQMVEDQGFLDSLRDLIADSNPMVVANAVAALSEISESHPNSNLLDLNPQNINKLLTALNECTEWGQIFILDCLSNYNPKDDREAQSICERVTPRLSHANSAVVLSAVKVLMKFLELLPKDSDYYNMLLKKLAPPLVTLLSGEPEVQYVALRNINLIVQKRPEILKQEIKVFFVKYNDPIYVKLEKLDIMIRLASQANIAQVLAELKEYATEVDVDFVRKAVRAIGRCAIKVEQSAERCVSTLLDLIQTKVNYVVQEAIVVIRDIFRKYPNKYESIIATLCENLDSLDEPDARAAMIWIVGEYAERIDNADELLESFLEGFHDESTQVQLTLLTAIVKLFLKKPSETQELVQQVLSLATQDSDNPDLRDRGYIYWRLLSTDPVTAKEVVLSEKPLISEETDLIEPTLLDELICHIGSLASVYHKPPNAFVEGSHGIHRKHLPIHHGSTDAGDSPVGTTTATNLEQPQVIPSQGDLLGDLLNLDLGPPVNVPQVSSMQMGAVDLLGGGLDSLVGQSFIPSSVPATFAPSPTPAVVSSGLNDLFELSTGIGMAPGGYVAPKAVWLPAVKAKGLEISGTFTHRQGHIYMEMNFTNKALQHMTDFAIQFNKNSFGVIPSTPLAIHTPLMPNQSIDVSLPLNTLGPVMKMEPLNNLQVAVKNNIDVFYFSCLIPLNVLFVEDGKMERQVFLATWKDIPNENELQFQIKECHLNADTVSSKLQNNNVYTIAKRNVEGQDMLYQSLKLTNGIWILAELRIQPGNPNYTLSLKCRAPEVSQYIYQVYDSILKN
Test [7] in a line: cytosolic pH regulators acting via V-ATPase – S. cerevisiae, pHLuorin, HTS validation (AID 504600; in the data active = response above about 15%;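 note: plate controls were DMSO for no effect and reference compound for full effect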). To be noted: V-ATPase proton transport, at 10 µM, stronger effect = higher value.
Test [8] concerns anti-desmoglein-3 scFv antibody binding to human DSG3. In words: blockers of pathogenic pemphigus antibody–desmoglein-3 binding – biochemical, validation compound set, bead-based, flow cytometry, pilot screen (AID 588368;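 active = binding below the plate cutoff, the plate median minus 3 SD, with a reading above zero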;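 note: signal is the median channel fluorescence of bead-bound GFP antibody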). The following applies: Protein G beads, DSG3-Fc, scFv-GFP binding, at 10 µM, stronger effect = lower value.
Test [9] can be described thus: Nile Red efflux blockade in pump-expressing yeast – validation compound set, multiplex, phenotypic, pilot screen (AID 588506;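 active = efflux inhibition above 0.42, the validation set average plus 4 SD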;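 note: Nile Red retained in cells so higher fluorescence means more efflux inhibition; 0 = negative control wells and 1 = enniatin B 25 µM full block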). The following applies: S. cerevisiae pump-expressing triplex, Nile Red efflux flow cytometry; at 10 µM; stronger effect = higher value; the pumps come from Candida albicans.
The target of test [10] is ATP-binding cassette sub-family B member 6 (Homo sapiens) (UniProt Q9NP58). In words: blockers of ABCB6-driven porphyrin uptake – K562-ABCB6 cells, flow cytometry, validation set, pilot screen (AID 588550).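 Note: 0% = DMSO wells and 100% = benzethonium chloride 70 µM positive control.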 To be noted: K562-ABCB6 porphyrin accumulation, 1 h, at 10 µM, stronger effect = higher value.
Chain of ATP-binding cassette sub-family B member 6 (Homo sapiens) (Q9NP58 whole entry, looked up): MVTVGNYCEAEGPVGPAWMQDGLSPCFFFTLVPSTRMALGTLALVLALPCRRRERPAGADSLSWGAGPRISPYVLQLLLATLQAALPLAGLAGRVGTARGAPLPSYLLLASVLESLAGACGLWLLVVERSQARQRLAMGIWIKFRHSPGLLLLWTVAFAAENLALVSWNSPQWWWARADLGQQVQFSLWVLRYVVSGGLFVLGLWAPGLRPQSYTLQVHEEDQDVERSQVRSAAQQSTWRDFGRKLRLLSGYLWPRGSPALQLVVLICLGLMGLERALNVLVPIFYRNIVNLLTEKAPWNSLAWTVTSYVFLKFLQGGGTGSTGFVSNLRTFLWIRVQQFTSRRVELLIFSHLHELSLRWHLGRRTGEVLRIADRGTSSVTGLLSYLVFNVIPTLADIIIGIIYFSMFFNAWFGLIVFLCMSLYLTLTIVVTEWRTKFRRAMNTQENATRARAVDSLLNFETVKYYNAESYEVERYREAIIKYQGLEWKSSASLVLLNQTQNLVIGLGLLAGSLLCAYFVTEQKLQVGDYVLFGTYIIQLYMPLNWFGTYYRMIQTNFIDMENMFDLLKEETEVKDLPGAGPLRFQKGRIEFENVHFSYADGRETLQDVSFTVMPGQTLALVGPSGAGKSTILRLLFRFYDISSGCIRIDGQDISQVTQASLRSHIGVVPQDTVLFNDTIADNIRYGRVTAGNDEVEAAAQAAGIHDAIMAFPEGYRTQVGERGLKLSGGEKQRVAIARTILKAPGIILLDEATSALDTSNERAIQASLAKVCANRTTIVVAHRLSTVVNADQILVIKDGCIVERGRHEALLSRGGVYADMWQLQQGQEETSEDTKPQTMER
Test [11] in a line: AML differentiation inducers, ER-HoxA9 marrow cells – cell-based, GFP/MAC1 double positive, flow cytometry, validation set, primary screen (AID 588685;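 active = differentiation response of at least 50%, scaled between solvent and reference control, from cells with both markers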;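 note: compound exposure lasts four days before antibody staining and flow analysis; 0% = DMSO wells and 100% = 5 µM fulvestrant positive control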). To be noted: stronger effect = higher value, normalized: vehicle 0, fulvestrant 100.

Chain of Beta-2 adrenergic receptor (Homo sapiens) (P07550 whole entry, looked up): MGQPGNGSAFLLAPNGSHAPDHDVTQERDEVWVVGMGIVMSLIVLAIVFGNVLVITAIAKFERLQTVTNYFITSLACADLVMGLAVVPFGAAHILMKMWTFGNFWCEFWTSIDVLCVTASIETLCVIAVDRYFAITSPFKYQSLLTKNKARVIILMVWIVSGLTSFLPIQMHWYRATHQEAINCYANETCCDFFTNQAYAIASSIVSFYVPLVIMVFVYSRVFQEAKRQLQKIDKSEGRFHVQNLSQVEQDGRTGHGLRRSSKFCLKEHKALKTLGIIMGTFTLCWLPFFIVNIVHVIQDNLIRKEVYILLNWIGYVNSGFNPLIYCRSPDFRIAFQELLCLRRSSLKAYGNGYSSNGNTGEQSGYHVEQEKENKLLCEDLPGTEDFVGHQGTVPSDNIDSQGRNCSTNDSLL
Chain of Integrin beta-1 (Homo sapiens) + Integrin alpha-4 (Homo sapiens) (P05556 whole entry, looked up): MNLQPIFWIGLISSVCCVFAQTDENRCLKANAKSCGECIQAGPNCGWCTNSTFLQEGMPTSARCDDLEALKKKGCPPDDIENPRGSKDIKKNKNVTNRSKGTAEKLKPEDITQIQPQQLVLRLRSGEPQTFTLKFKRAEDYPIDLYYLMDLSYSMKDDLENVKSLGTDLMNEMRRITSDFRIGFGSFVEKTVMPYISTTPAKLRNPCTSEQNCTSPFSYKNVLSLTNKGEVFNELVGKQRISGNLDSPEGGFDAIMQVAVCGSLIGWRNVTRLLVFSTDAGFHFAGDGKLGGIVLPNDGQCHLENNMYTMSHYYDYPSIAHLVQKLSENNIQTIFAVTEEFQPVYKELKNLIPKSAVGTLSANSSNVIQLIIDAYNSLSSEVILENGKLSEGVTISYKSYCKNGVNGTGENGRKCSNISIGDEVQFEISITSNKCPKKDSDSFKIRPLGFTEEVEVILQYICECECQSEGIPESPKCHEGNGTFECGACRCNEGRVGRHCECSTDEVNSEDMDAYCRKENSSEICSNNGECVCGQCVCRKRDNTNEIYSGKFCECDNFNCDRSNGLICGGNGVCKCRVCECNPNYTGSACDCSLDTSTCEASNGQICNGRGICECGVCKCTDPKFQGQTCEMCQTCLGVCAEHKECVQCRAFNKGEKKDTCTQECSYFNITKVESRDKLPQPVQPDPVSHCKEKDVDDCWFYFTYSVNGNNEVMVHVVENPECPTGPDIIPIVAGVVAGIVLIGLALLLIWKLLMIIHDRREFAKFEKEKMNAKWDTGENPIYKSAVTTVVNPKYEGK
Chain of Integrin beta-1 (Homo sapiens) + Integrin alpha-4 (Homo sapiens) (P13612 whole entry, looked up): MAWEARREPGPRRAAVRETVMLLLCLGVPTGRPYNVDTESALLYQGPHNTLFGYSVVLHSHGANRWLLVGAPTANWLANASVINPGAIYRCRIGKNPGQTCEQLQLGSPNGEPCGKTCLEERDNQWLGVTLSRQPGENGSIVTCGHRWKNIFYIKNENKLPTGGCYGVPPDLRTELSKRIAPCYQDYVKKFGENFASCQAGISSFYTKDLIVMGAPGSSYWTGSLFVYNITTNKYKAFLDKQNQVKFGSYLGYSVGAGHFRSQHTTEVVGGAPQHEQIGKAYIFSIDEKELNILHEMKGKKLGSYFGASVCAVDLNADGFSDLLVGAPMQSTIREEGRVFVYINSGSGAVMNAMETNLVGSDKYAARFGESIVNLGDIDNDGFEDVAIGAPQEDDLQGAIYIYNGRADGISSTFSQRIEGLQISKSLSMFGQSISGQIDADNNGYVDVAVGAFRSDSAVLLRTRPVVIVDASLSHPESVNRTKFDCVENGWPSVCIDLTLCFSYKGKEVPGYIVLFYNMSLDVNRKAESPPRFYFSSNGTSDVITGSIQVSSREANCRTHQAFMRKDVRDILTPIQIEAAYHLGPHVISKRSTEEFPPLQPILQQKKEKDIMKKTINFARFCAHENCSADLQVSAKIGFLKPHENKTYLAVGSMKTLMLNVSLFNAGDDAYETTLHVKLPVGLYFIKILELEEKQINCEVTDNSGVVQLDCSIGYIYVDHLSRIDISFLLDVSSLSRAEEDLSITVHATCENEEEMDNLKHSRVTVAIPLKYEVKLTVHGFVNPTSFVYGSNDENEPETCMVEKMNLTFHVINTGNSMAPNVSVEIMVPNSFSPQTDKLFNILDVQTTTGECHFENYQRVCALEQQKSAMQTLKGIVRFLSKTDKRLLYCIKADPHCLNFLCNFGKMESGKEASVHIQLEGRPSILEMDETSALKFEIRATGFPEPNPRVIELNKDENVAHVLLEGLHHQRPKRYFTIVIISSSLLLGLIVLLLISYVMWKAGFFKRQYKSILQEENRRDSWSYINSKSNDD

`COc1cccc(OC2OC3COC(C)(C)OC3C(O)C2NC(C)=O)c1` (stereo not given) yielded a double positive events in test [1] of 63.6%. The vesicle binding response in test [1] is 203% (inactive). Besides, the values for the inhibition in test [2], in test [6] and in [10] were 5.61% (inactive), 2.96% (inactive) and 30% (inactive), respectively. Moreover, in test [3], the superoxide response (% of plate) was 97.8% (inactive). Besides, in test [4], the aptamer binding inhibition was 2% (inactive). In addition, the response is 2.82% (inactive) in [5] and 6.08% (inactive) in [7]. Moreover, in [8], the binding (% of control) is 103% (inactive). Moreover, the efflux inhibition (fraction of control) in test [9] is 0.1 (inactive). Further, the differentiation response in [11] was -11.9% (inactive).

In the case of `Oc1[nH]c2ccccc2c1N=Nc1ccccc1`, the double positive events in test [1] was determined as 49.4%. In [1], the vesicle binding response is 168% (inactive). The inhibition in [2] is 9.09% (inactive); in [6] it was -8.96% (inactive); in test [10], 10% (inactive). Also, the superoxide response (% of plate) in test [3] is 104% (inactive). For the same molecule, in test [4], the aptamer binding inhibition was 3% (inactive). Also, the response in test [7] was -2.64% (inactive). The binding (% of control) in test [8] was 103% (inactive). Besides, in [9], the efflux inhibition (fraction of control) was -0.35 (inactive). For the same molecule, in [11], the differentiation response is -8.27% (inactive).

`c1ccc2c(CC3=NCCN3)cccc2c1`: the double positive events in [1] was 49.4%. Further, the vesicle binding response in test [1] was 192% (inactive). The inhibition is 11.9% (inactive) in [2], -1.38% (inactive) in [6] and 11% (inactive) in test [10]. The superoxide response (% of plate) in test [3] was 99% (inactive). Besides, the aptamer binding inhibition in test [4] is 1% (inactive). The response in test [7] was 1.28% (inactive). Moreover, the binding (% of control) in [8] was 96.2% (inactive). Further, in [9], the efflux inhibition (fraction of control) was -0.16 (inactive). In [11], the differentiation response is 7.87% (inactive).

Molecule `COc1c2occc2c(OC)c2c(=O)cc(C)oc12` gave a double positive events in test [1] of 48.6%. The vesicle binding response in test [1] is 176% (inactive). For the same molecule, the inhibition in test [2] was 8.15% (inactive); in test [6] it was -4.24% (inactive); in [10], 5% (inactive). The superoxide response (% of plate) in test [3] is 108% (inactive). In addition, the aptamer binding inhibition in test [4] is 1% (inactive). Further, the response in test [7] was 3.33% (inactive). In [8], the binding (% of control) is 102% (inactive). For the same molecule, in [9], the efflux inhibition (fraction of control) was 0.1 (inactive). Besides, the differentiation response in test [11] is 33.7% (inactive).

Consider `COc1cc(/C=C(\C#N)C(=O)N2CCc3ccccc32)ccc1O`, for which the double positive events in [1] stood at 64.1%. In test [1], the vesicle binding response was 273% (inactive). The inhibition in test [2] was -88.6% (inactive); in test [6], -7.55% (inactive); in [10], -41% (inactive). In addition, in [3], the superoxide response (% of plate) is 98.9% (inactive). For the same molecule, in [4], the aptamer binding inhibition was -1% (inactive). The response in [5] is 0.72% (inactive); in test [7], 1.46% (inactive). The binding (% of control) in test [8] is 105% (inactive). Moreover, the efflux inhibition (fraction of control) in [9] is 0.19 (inactive). In addition, the differentiation response in [11] was 2.46% (inactive).

Regarding `CC(COc1ccccc1)N(CCCl)Cc1ccccc1` (stereo not given), in [1], the double positive events came to 70.8%. For the same molecule, the vesicle binding response in [1] was 566% (inactive). Also, the inhibition was 6.46% (inactive) in [2], 1.11% (inactive) in test [6] and 10% (inactive) in test [10]. Besides, the superoxide response (% of plate) in test [3] is 97.4% (inactive). Further, the aptamer binding inhibition in [4] was 2% (inactive). Also, the values for the response in test [5] and in [7] were -7.17% (inactive) and 2.49% (inactive), respectively. The binding (% of control) in test [8] is 100% (inactive). Also, in test [9], the efflux inhibition (fraction of control) was -0.35 (inactive). The differentiation response in test [11] was 0% (inactive).

For the molecule `Cc1ccc(OCCSc2ncccn2)c(C)c1`, the double positive events in test [1] was 49.1%. In test [1], the vesicle binding response was 186% (inactive). Moreover, the inhibition is 3.49% (inactive) in test [2], -11.2% (inactive) in [6] and 10% (inactive) in [10]. For the same molecule, the superoxide response (% of plate) in test [3] was 114% (inactive). Also, in [4], the aptamer binding inhibition is 1% (inactive). For the same molecule, in [7], the response is 12.3% (inactive). Also, in test [8], the binding (% of control) is 98% (inactive). In addition, the efflux inhibition (fraction of control) in test [9] is 0.14 (inactive). Also, the differentiation response in test [11] was -13.1% (inactive).

The inhibition is the change of the read-out against control, counted positive when it falls.
